Test results as given in PubChem BioAssay.
Several values for one entry are separate records, joined by “and”; a condition that tells them apart may be missing. Equal values may be shown once. More than one record can exist for a structure, and the calls need not agree. Activity calls are given as the source filed them.

Columns and labels:
[1] = test system: PRMT1 (protein arginine N-methyltransferase 1); experiment: small molecules binding arginine methyltransferase PRMT1 – biochemical, small-molecule microarray, 635 nm fluorescence, primary screen (AID 1088); details: higher = more signal;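 note: binding of Prmt1 protein to compounds spotted on small-molecule microarray slides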
[2] = growth effects on S. cerevisiae YJM789 – YJM789 clinical isolate, OD600, 24 h, basal, primary screen (AID 1089); details: higher = more signal, called active from +8 up or from −8 down;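 note: growth of clinical yeast isolate S. cerevisiae YJM 789 seeded 1000 cells per well; test concentration not given here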
[3] = S. pombe growth modifiers, basal conditions – strain 972, OD600, 24 h, no modulator, primary screen (AID 1090);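 note: basal condition with compound alone and no growth modifier present; test concentration not given here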; details: S. pombe 972 growth, higher = more signal, called active from +8 up or from −8 down
[4] = budding yeast growth modifiers under rapamycin – strain BY4716, OD600, 96 h, primary screen (AID 1091); note: test concentration not given here; details: S. cerevisiae BY4716 + rapamycin, higher = more signal, called active from +8 up or from −8 down
[5] = target: Torsin-1A-interacting protein 2 (Homo sapiens) (UniProt Q8NFQ8); experiment: small molecules binding lysate-expressed LULL1 – cell lysate, human LULL1 lysate, 635/667 nm fluorescence, primary screen (AID 1092); details: small-molecule microarray, hLULL1 lysate binding, 635 nm fluorescence; higher = more signal;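 note: probe is lysate of COS7 cells overexpressing human LULL1; score merges per-feature 667 nm fluorescence with signal-to-noise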
[6] = optical density change of DRC41 E. coli – strain DRC41, OD650, 24 h, E. coli filamentation project, primary screen (AID 1093);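 note: MC1000 strain lacking acrAB efflux and sulA so SOS filamentation is blocked; test concentration not given here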; details: E. coli DRC41 growth, higher = more signal, called active from +8 up or from −8 down
[7] = probe aLefty2 binding to arrayed compounds – biochemical, biotinylated probe, 635/667 nm fluorescence, primary screen (AID 1094); details: small-molecule microarray, higher = more signal;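 note: score merges spot fluorescence near 667 nm with spot signal-to-noise ratio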
[8] = test system: Noggin (protein binding on small-molecule microarray); experiment: small molecules binding Noggin protein – biochemical, 635/667 nm fluorescence, primary screen (AID 1095); details: 635 nm fluorescence, higher = more signal;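 note: score merges 667 nm feature fluorescence with signal to noise over triplicate slides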
[9] = target: Neurogenic locus notch homolog protein 3 (Homo sapiens) (UniProt Q9UM47); experiment: small molecules binding NOTCH3 protein – biochemical, 635/667 nm fluorescence, primary screen (AID 1096); details: small-molecule microarray, 635 nm fluorescence, higher = more signal
[10] = probe aEGFR binding to arrayed compounds – biochemical, biotinylated probe, 635/667 nm fluorescence, primary screen (AID 1097); details: small-molecule microarray, higher = more signal;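 note: probe is a biotinylated anti-EGFR antibody binding compounds printed on slides; score combines fluorescence near 667 nm and signal to noise of each spot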
[11] = test system: Plasmodium falciparum Sir2 (PF13_0152, Sir2A); experiment: Plasmodium falciparum Sir2A binding compounds – biochemical, small-molecule microarray, 635 nm fluorescence, primary screen (AID 1098); details: fluorescence 635 nm, higher = more signal;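 note: score merges spot fluorescence intensity with its signal-to-noise ratio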
[12] = probe aDKK1 binding to arrayed compounds – biochemical, biotinylated probe, 635/667 nm fluorescence, primary screen (AID 1099); details: small-molecule microarray, higher = more signal;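 note: score merges 667nm spot fluorescence with signal to noise across triplicate slides; reference of the scale not given here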
[13] = probe aCHRDL2 binding to arrayed compounds – biochemical, biotinylated probe, 635/667 nm fluorescence, primary screen (AID 1100); details: small-molecule microarray, higher = more signal
[14] = change in splice reporter luminescence, either direction, cell-based, HEK293, spliceosome inhibition project, primary screen (AID 1101); details: HEK293 splicing luciferase reporter, 24 h, higher = more signal, called active from +8 up or from −8 down;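 note: HEK293 cells carrying a splicing-competent luciferase reporter gene; test concentration not given here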
[15] = target: Fibroblast growth factor 10 (Homo sapiens) (UniProt O15520); experiment: compounds binding fibroblast growth factor 10 – biochemical, small-molecule microarray, 635 nm fluorescence, primary screen (AID 1102); details: FGF10 binding, fluorescence 635 nm, higher = more signal
[16] = test system: glycogen synthase kinase-3 (GSK3A per assay name; protocol says GSK3B); experiment: compounds binding glycogen synthase kinase-3 – biochemical, small-molecule microarray, 635 nm fluorescence, GSK3A, primary screen (AID 1103); details: fluorescence 635 nm, higher = more signal; note: the record names both GSK3A and GSK3B
[17] = target: Epidermal growth factor receptor (Homo sapiens) (UniProt P00533); experiment: compounds binding epidermal growth factor receptor – biochemical, small-molecule microarray, 635 nm fluorescence, primary screen (AID 1104); details: EGFR binding, higher = more signal;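 note: score merges 667 nm emission intensity with spot signal to noise over triplicate slides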
[18] = target: Follistatin-related protein 3 (Homo sapiens) (UniProt O95633); experiment: compounds binding follistatin-related protein 3 – biochemical, small-molecule microarray, 635 nm fluorescence, primary screen (AID 1105); details: FSTL3 binding, higher = more signal;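 note: score merges emission near 667 nm and signal to noise per printed spot across three slides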
[19] = target: Dickkopf-related protein 1 (Homo sapiens) (UniProt O94907); experiment: small molecules binding DKK1 protein – biochemical, small-molecule microarray, 635 nm fluorescence scan, primary screen (AID 1106); details: higher = more signal;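 note: score merges emission near 667 nm with signal to noise over three replicate slides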
[20] = test system: Inhibin beta A chain (activin A); experiment: small molecules binding activin A – biochemical, small-molecule microarray, 635 nm fluorescence scan, primary screen (AID 1107); details: INHBA, higher = more signal;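 note: mouse activin A protein probed at 4.33 µg/mL on printed slides; score merges bound-protein fluorescence near 667 nm with spot signal-to-noise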

Torsin-1A-interacting protein 2 (Homo sapiens), sequence (Q8NFQ8 whole entry, looked up): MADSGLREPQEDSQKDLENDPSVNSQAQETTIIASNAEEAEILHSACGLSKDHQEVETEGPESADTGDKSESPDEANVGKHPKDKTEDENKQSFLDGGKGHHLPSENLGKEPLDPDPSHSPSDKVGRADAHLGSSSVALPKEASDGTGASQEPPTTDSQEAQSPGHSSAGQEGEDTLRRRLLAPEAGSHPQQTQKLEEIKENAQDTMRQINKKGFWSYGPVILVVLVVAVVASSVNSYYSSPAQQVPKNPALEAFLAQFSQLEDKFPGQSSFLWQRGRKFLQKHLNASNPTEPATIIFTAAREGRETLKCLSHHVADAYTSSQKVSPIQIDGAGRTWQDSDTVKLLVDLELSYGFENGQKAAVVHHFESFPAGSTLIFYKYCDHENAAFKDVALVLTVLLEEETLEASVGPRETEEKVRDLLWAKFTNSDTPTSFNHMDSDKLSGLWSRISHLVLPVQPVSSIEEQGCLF
Dickkopf-related protein 1 (Homo sapiens), sequence (O94907 whole entry, looked up): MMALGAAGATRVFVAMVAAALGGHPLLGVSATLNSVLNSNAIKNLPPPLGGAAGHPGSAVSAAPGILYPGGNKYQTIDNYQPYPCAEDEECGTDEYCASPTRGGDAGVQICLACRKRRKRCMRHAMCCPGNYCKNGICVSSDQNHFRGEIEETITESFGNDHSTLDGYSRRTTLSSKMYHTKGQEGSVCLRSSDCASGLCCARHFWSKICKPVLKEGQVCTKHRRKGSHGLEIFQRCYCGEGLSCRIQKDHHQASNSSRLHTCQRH
Neurogenic locus notch homolog protein 3 (Homo sapiens), sequence (Q9UM47 whole entry, looked up): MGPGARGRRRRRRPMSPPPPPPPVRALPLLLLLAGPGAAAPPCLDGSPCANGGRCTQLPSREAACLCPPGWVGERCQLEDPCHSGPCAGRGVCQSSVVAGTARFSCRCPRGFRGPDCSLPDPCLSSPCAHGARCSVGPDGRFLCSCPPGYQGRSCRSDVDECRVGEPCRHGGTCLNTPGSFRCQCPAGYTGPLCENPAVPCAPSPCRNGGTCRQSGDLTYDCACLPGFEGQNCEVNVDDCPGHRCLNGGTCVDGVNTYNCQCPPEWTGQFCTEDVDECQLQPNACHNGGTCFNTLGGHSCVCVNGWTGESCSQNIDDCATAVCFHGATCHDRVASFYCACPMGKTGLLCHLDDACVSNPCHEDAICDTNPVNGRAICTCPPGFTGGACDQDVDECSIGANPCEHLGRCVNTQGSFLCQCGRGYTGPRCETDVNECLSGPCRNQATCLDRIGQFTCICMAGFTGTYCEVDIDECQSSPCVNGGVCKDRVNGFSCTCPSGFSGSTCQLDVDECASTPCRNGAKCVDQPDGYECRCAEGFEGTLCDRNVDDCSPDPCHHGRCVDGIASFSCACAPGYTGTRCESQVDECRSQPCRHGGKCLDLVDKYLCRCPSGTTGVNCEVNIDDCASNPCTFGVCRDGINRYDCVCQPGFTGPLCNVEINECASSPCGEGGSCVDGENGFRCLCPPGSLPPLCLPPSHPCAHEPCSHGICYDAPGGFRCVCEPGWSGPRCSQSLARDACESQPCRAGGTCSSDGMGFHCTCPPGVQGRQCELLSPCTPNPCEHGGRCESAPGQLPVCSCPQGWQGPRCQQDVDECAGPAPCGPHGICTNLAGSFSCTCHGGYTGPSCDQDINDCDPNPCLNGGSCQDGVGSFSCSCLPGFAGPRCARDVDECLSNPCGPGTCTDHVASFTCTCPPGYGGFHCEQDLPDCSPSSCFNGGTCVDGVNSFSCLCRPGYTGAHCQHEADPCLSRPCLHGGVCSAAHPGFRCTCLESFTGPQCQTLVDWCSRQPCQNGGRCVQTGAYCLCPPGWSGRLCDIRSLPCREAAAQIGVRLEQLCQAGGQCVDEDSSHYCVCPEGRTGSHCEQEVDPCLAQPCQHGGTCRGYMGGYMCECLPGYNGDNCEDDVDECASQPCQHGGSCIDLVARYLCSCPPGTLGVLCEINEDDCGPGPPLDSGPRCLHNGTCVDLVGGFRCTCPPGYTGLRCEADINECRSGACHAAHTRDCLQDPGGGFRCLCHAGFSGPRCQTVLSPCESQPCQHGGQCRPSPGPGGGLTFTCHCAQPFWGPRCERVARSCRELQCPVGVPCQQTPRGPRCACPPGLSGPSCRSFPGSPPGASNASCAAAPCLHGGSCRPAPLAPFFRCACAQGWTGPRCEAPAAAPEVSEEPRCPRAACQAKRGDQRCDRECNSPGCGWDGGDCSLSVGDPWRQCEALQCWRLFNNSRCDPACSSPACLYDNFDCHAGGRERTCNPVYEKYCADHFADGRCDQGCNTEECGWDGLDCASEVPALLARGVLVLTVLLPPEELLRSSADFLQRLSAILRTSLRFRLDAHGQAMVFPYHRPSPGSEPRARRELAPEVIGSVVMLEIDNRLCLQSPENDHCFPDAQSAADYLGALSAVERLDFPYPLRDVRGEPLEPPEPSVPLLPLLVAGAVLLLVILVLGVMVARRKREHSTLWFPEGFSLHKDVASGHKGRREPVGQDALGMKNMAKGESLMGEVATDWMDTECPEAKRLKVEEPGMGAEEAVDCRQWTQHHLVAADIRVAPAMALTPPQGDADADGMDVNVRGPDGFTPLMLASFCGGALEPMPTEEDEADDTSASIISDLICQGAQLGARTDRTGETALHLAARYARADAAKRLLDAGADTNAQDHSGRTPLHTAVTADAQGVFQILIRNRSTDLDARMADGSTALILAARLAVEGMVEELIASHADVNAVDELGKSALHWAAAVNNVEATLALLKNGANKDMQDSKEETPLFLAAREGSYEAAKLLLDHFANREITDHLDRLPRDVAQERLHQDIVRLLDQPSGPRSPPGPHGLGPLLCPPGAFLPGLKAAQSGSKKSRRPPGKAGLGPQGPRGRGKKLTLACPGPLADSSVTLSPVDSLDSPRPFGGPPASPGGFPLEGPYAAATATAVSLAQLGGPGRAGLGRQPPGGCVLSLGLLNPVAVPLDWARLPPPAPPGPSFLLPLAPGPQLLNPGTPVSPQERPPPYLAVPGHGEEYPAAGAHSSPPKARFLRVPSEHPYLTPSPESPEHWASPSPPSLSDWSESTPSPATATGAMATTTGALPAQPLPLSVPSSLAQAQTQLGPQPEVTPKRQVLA
Epidermal growth factor receptor (Homo sapiens), sequence (P00533 whole entry, looked up): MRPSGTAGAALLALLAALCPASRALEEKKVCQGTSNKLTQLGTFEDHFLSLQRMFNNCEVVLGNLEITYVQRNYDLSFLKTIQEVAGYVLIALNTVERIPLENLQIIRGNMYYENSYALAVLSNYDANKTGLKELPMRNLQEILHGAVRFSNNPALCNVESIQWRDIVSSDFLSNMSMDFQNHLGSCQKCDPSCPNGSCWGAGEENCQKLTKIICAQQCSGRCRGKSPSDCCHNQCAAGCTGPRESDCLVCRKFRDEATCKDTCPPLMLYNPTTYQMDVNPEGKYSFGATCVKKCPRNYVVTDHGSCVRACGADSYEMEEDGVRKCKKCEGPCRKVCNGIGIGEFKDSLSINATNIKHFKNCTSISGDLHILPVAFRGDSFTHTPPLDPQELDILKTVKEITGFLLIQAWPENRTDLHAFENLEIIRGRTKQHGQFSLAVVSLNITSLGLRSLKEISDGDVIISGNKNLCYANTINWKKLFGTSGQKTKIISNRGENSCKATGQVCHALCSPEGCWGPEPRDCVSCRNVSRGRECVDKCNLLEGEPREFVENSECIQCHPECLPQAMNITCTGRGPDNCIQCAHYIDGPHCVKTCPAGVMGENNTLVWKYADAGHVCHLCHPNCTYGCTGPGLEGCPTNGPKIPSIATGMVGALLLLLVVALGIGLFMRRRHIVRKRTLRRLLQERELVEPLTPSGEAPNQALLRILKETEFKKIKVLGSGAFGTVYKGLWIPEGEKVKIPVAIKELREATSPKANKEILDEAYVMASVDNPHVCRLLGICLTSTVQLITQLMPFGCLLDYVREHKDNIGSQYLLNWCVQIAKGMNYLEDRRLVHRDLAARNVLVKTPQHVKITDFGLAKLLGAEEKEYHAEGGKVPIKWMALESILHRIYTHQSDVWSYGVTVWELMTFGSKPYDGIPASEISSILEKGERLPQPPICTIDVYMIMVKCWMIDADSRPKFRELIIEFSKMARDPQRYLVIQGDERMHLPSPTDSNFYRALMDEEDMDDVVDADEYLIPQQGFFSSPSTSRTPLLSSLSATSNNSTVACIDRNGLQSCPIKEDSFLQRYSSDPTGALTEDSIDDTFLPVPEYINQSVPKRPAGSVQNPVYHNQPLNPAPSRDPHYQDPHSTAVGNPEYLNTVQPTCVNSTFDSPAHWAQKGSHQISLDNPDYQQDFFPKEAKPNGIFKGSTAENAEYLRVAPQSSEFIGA
Follistatin-related protein 3 (Homo sapiens), sequence (O95633 whole entry, looked up): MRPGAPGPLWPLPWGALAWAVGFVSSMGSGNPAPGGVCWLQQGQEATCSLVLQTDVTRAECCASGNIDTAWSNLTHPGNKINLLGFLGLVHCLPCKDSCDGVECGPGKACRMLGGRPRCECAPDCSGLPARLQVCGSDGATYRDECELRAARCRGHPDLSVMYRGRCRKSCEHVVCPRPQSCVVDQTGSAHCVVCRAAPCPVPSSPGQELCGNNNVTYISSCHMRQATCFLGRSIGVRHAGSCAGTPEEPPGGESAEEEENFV
Fibroblast growth factor 10 (Homo sapiens), sequence (O15520 whole entry, looked up): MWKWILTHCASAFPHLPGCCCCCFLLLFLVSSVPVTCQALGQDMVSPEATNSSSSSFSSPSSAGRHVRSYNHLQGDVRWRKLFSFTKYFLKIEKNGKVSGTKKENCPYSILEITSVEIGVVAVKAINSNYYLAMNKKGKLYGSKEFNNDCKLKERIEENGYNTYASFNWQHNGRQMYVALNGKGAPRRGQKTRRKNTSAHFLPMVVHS

SMILES: C=C[C@@H](C)[C@@H](O)c1ccc(O)c2ccccc12
- composite z-score [1]: -1.15 and -0.5
- z-score [2]: -5.87 (inactive) and -14.6 (active)
- z-score [3]: -19.1 (active) and -19.4 (active)
- z-score [4]: 3.53 (inactive) and 5.23 (inactive)
- composite z-score [5]: -0.414 and 0.384
- z-score [6]: -0.113 (inactive) and 1.61 (inactive)
- composite z-score [7]: -0.239 and -0.107
- composite z-score [8]: -0.803 and -0.326
- composite z-score [9]: -1.25 and -0.933
- composite z-score [10]: -0.321 and -0.314
- composite z-score [11]: 1.02 and -0.0966
- composite z-score [12]: -0.419 and -0.315
- composite z-score [13]: 0.238 and 0.216
- z-score [14]: 0.591 (inactive) and -0.814 (inactive)
- composite z-score [15]: -0.665 and -0.654
- composite z-score [16]: -1.52 and -0.746
- composite z-score [17]: -0.815 and -1.04
- composite z-score [18]: -0.961 and -0.644
- composite z-score [19]: -0.598 and 0.088
- composite z-score [20]: 0.936 and 0.89

SMILES: Cc1ccc(S(=O)(=O)N[C@H]2COC(=O)[C@@H](C)COC(=O)[C@H](C)NC(=O)CC=C[C@H]2C)cc1
- composite z-score [1]: 0.277
- z-score [2]: -0.0016 (inactive)
- z-score [3]: -0.838 (inactive)
- z-score [4]: -0.351 (inactive)
- composite z-score [5]: -0.487
- z-score [6]: 0.147 (inactive)
- composite z-score [7]: -0.121
- composite z-score [8]: 1.17
- composite z-score [9]: 0.646
- composite z-score [10]: -0.0862
- composite z-score [11]: 0.163
- composite z-score [12]: -0.45
- composite z-score [13]: -0.972
- z-score [14]: 0.00442 (inactive)
- composite z-score [15]: 0.752
- composite z-score [16]: 0.393
- composite z-score [17]: 0.554
- composite z-score [18]: 0.804
- composite z-score [19]: 0.881
- composite z-score [20]: -0.108

SMILES: C=CCN(C(=O)C(c1cccs1)N(C(=O)/C=C\C(=O)O)c1ccc(CCO)cc1)C(C)(C)C (stereo not given)
- composite z-score [1]: -0.417 and -0.231
- z-score [2]: -0.042 (inactive) and 0.181 (inactive)
- z-score [3]: -0.701 (inactive) and 0.442 (inactive)
- z-score [4]: -0.3 (inactive) and -0.104 (inactive)
- composite z-score [5]: 3.58 and 3.17
- z-score [6]: 0.286 (inactive) and -0.294 (inactive)
- composite z-score [7]: -0.0964 and -0.116
- composite z-score [8]: -2.17 and -1.9
- composite z-score [9]: -0.583 and -1.21
- composite z-score [10]: -0.106 and -0.209
- composite z-score [11]: -0.202 and 0.938
- composite z-score [12]: -0.123 and 0.0381
- composite z-score [13]: 0.274 and 1.05
- z-score [14]: -0.14 (inactive) and 0.253 (inactive)
- composite z-score [15]: -0.99 and -2.19
- composite z-score [16]: -0.265 and -0.746
- composite z-score [17]: -1.41 and -1.91
- composite z-score [18]: -1.76 and -2.36
- composite z-score [19]: -2.48 and -2.7
- composite z-score [20]: -1.03 and -2.06

SMILES: C=CCN(C(=O)C1N(CCOCCO)C(=O)C2C(C(=O)O)C3C=CC21O3)C(C)(C)C (stereo not given)
- composite z-score [1]: -1.26 and -0.124
- z-score [2]: -0.419 (inactive) and -0.683 (inactive)
- z-score [3]: -0.378 (inactive) and -0.505 (inactive)
- z-score [4]: -0.357 (inactive) and -0.658 (inactive)
- composite z-score [5]: -1.29 and -1.44
- z-score [6]: 0.389 (inactive) and 0.267 (inactive)
- composite z-score [7]: -0.251 and -0.197
- composite z-score [8]: -2.02 and -1.83
- composite z-score [9]: -1.49 and -0.757
- composite z-score [10]: -0.323 and -0.241
- composite z-score [11]: 1.73 and -1.59
- composite z-score [12]: -0.128 and -0.31
- composite z-score [13]: 0.867 and 0.619
- z-score [14]: -0.235 (inactive) and 0.32 (inactive)
- composite z-score [15]: -1.8 and -1.24
- composite z-score [16]: -1.76 and -0.852
- composite z-score [17]: -2.23 and -1.56
- composite z-score [18]: -2.47 and -1.69
- composite z-score [19]: -2.47 and -1.32
- composite z-score [20]: -1.84 and -3.28

SMILES: C=CCN(CCCCC)C(=O)C1N(CCCCCCO)C(=O)C2C(C(=O)O)C3C=CC21O3 (stereo not given)
- composite z-score [1]: 0.19 and -0.725
- z-score [2]: -0.657 (inactive) and -0.677 (inactive)
- z-score [3]: -0.849 (inactive) and -0.744 (inactive)
- z-score [4]: -0.44 (inactive) and -0.767 (inactive)
- composite z-score [5]: 0.565 and 1.97
- z-score [6]: -0.617 (inactive) and -0.541 (inactive)
- composite z-score [7]: -0.126 and -0.0198
- composite z-score [8]: -2.33 and -1.76
- composite z-score [9]: -0.968 and -0.32
- composite z-score [10]: -0.322 and -0.32
- composite z-score [11]: 1.34 and 1.33
- composite z-score [12]: -0.3 and -0.257
- composite z-score [13]: 0.933 and 0.677
- z-score [14]: -0.372 (inactive) and 0.305 (inactive)
- composite z-score [15]: -1.23 and -1.99
- composite z-score [16]: -0.699 and -1.32
- composite z-score [17]: -1.76 and -2.1
- composite z-score [18]: -2.21 and -0.897
- composite z-score [19]: -3.08 and -2.95
- composite z-score [20]: -0.194 and -1.46

SMILES: C=CCN(C(=O)C1N(CCCCCCO)C(=O)C2C(C(=O)O)C3C=CC21O3)c1ccc(OC)cc1 (stereo not given)
- composite z-score [1]: -0.176 and -1.86
- z-score [2]: -0.943 (inactive) and -0.7 (inactive)
- z-score [3]: -2.12 (inactive) and -1.62 (inactive)
- z-score [4]: -1.2 (inactive) and -0.708 (inactive)
- composite z-score [5]: 3.53 and 3.04
- z-score [6]: 2.3 (inactive) and 1.01 (inactive)
- composite z-score [7]: 0.259 and 0.337
- composite z-score [8]: -2.89 and -3.12
- composite z-score [9]: -0.602 and -1.35
- composite z-score [10]: -0.267 and -0.241
- composite z-score [11]: 1.04 and -1.32
- composite z-score [12]: 0.0787 and 0.332
- composite z-score [13]: 1.27 and 1.18
- z-score [14]: -1.67 (inactive) and -0.118 (inactive)
- composite z-score [15]: -0.791 and -1.26
- composite z-score [16]: -0.329 and -0.852
- composite z-score [17]: -2.79 and -2.32
- composite z-score [18]: -2.58 and -1.84
- composite z-score [19]: -2.84 and -2.35
- composite z-score [20]: -1.71 and -1.78

SMILES: C=C[C@H](C)[C@H](O)c1ccc(O)c2ccccc12
- composite z-score [1]: -0.0037 and -0.738
- z-score [2]: -3.96 (inactive) and -3.22 (inactive)
- z-score [3]: -10.7 (active) and -6.18 (inactive)
- z-score [4]: 4.04 (inactive) and 4.01 (inactive)
- composite z-score [5]: 0.48 and 0.622
- z-score [6]: 1.84 (inactive) and 1.81 (inactive)
- composite z-score [7]: -0.274 and -0.168
- composite z-score [8]: -0.431 and -0.211
- composite z-score [9]: -0.283 and -0.073
- composite z-score [10]: -0.275 and -0.203
- composite z-score [11]: -0.826 and -0.608
- composite z-score [12]: -0.338 and -0.232
- composite z-score [13]: 0.151 and -0.0669
- z-score [14]: -2.7 (inactive) and -1.54 (inactive)
- composite z-score [15]: -1.16 and 0.187
- composite z-score [16]: -0.0928 and -0.78
- composite z-score [17]: -0.989 and 0.375
- composite z-score [18]: -0.433 and -0.63
- composite z-score [19]: -0.644 and -0.0107
- composite z-score [20]: 0.794 and 0.956

SMILES: O=C1NC(=O)C2C1C=CC(C(O)c1ccc([N+](=O)[O-])cc1)N2Nc1ccc(Cl)cc1Cl (stereo not given)
- composite z-score [1]: 0.551 and 0.395
- z-score [2]: -1.44 (inactive) and -1.78 (inactive)
- z-score [3]: -1.46 (inactive) and -1.07 (inactive)
- z-score [4]: -0.923 (inactive) and -0.888 (inactive)
- composite z-score [5]: 3.3 and 3.03
- z-score [6]: 0.33 (inactive) and 0.728 (inactive)
- composite z-score [7]: 0.127 and 0.386
- composite z-score [8]: -0.142 and -0.311
- composite z-score [9]: 0.843 and 0.588
- composite z-score [10]: 0.0661 and -0.102
- composite z-score [11]: 0.59 and 0.0889
- composite z-score [12]: -0.0543 and 1.09
- composite z-score [13]: 0.765 and 0.824
- z-score [14]: -1.06 (inactive) and -1.49 (inactive)
- composite z-score [15]: 0.945 and 0.229
- composite z-score [16]: 0.0563 and 0.737
- composite z-score [17]: 0.0939 and -0.12
- composite z-score [18]: 0.272 and 0.132
- composite z-score [19]: 0.0264 and -0.297
- composite z-score [20]: 1.13 and 1.31
